Results: PubChem BioAssay AID1159580 (chemical genetic matrix, 2015)
Screen size: about 5,500 compounds; about 2,000 (36%) were called active. Not shown: some 18% with an inconclusive outcome. Rule as the data show it: active = normalized growth mostly below about 0.91 (no sharp cut-off); inconclusive = no clear call, values can overlap the other calls; inactive = mostly above about 0.92. Some of the results follow.

Test: chemical genetic growth profiling, strain panel (AID 1159580);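 also: tested at 20 µM; growth read once vehicle control cultures reached saturation at 30 °C; 1 = growth at the plate median or of vehicle wells; lower values mean less growth of the strain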
Settings: growth OD

Measured: normalized growth

CC1(C)C(=O)[C@@H]2C[C@@]3(O)C4=CC(=O)O[C@@H](c5ccoc5)[C@]4(C)CCC3[C@@](C)(C2=O)[C@H]1CC(=O)O (some centres not stated)
inactive: S. cerevisiae deletion strains, locus YJR066W, strain TOR1, hits give low values 0.941 | S. cerevisiae deletion strains, locus YKL009W, strain mrt4, hits give low values 0.998 | S. cerevisiae deletion strains, locus YKL068W, hits give low values 1 | S. cerevisiae deletion strains, locus YKL085W, strain MDH1 (second series), hits give low values 0.99 | S. cerevisiae deletion strains, locus YKL085W, strain MDH1, hits give low values 0.99 | S. cerevisiae deletion strains, locus YKL160W, strain elf1, hits give low values 1.01 | S. cerevisiae deletion strains, locus YKR001C, strain vps1, hits give low values 0.992 | S. cerevisiae deletion strains, locus YKR026C, strain gcn3, hits give low values 1.01 | S. cerevisiae deletion strains, locus YKR091W, strain srl3, hits give low values 1 | S. cerevisiae deletion strains, locus YLL001W, strain dnm1, hits give low values 1.01 | S. cerevisiae deletion strains, locus YLL026W, hits give low values 1.01 | S. cerevisiae deletion strains, locus YLL041C, strain sdh2, hits give low values 1.01 | S. cerevisiae deletion strains, locus YLR027C, strain aat2, hits give low values 1.01 | S. cerevisiae deletion strains, locus YLR039C, strain RIC1, hits give low values 1.1 | S. cerevisiae deletion strains, locus YLR058C, strain SHM2, hits give low values 1.01 | S. cerevisiae deletion strains, locus YLR102C, strain apc9, hits give low values 0.997 | S. cerevisiae deletion strains, locus YLR113W, strain HOG1, hits give low values 0.986 | S. cerevisiae deletion strains, locus YLR221C, strain rsa3, hits give low values 1.01 | S. cerevisiae deletion strains, locus YLR258W, strain gsy2, hits give low values 0.996 | S. cerevisiae deletion strains, locus YLR262C, strain YPT6 (second series), hits give low values 1.01 | S. cerevisiae deletion strains, locus YLR262C, strain YPT6, hits give low values 1.08 | S. cerevisiae deletion strains, locus YLR268W, strain sec22, hits give low values 1 | S. cerevisiae deletion strains, locus YLR320W, strain mms22, hits give low values 0.995 | S. cerevisiae deletion strains, locus YLR330W, strain CHS5, hits give low values 1 | S. cerevisiae deletion strains, locus YLR342W, strain FKS1, hits give low values 0.997 | S. cerevisiae deletion strains, locus YLR357W, strain rsc2, hits give low values 1 | S. cerevisiae deletion strains, locus YLR370C, strain arc18, hits give low values 1.01 | S. cerevisiae deletion strains, locus YLR371W, strain rom2, hits give low values 1.01 | S. cerevisiae deletion strains, locus YLR384C, strain iki3, hits give low values 0.992 | S. cerevisiae deletion strains, locus YLR418C, strain cdc73, hits give low values 1 | S. cerevisiae deletion strains, locus YML016C, strain PPZ1, hits give low values 1 | S. cerevisiae deletion strains, locus YML032C, strain rad52, hits give low values 0.983 | S. cerevisiae deletion strains, locus YML120C, strain ndi1, hits give low values 1.02 | S. cerevisiae deletion strains, locus YML124C, strain tub3, hits give low values 1 | S. cerevisiae deletion strains, locus YMR058W, strain fet3, hits give low values 1.02 | S. cerevisiae deletion strains, locus YMR078C, strain ctf18, hits give low values 0.985 | S. cerevisiae deletion strains, locus YMR125W, strain sto1, hits give low values 0.997 | S. cerevisiae deletion strains, locus YMR129W, hits give low values 1 | S. cerevisiae deletion strains, locus YMR205C, strain PFK2, hits give low values 0.999 | S. cerevisiae deletion strains, locus YMR223W, strain ubp8, hits give low values 0.99 | S. cerevisiae deletion strains, locus YMR231W, strain pep5, hits give low values 0.976 | S. cerevisiae deletion strains, locus YMR263W, strain SAP30, hits give low values 1.02 | S. cerevisiae deletion strains, locus YMR307W, strain GAS1, hits give low values 1.06 | S. cerevisiae deletion strains, locus YNL067W, strain RPL9B, hits give low values 1 | S. cerevisiae deletion strains, locus YNL071W, strain lat1, hits give low values 1.01 | S. cerevisiae deletion strains, locus YNL128W, strain TEP1, hits give low values 1.02 | S. cerevisiae deletion strains, locus YNL183C, strain NPR1, hits give low values 0.946 | S. cerevisiae deletion strains, locus YNL209W, strain ssb2, hits give low values 1.03 | S. cerevisiae deletion strains, locus YNL233W, strain BNI4, hits give low values 1.02 | S. cerevisiae deletion strains, locus YNL248C, strain rpa49, hits give low values 1.02 | S. cerevisiae deletion strains, locus YNL250W, strain rad50, hits give low values 1 | S. cerevisiae deletion strains, locus YNL271C, strain bni1, hits give low values 1 | S. cerevisiae deletion strains, locus YNL298W, strain CLA4, hits give low values 0.977 | S. cerevisiae deletion strains, locus YNL307C, strain MCK1, hits give low values 0.99 | S. cerevisiae deletion strains, locus YNL322C, strain KRE1 (second series), hits give low values 0.999 | S. cerevisiae deletion strains, locus YNR049C, strain mso1, hits give low values 0.999 | S. cerevisiae deletion strains, locus YNR052C, strain pop2, hits give low values 0.984 | S. cerevisiae deletion strains, locus YOL006C, strain TOP1, hits give low values 1.09 | S. cerevisiae deletion strains, locus YOL012C, strain htz1 0.886 | S. cerevisiae deletion strains, locus YOL147C, strain pex11, hits give low values 0.995 | S. cerevisiae deletion strains, locus YOR001W, strain rrp6, hits give low values 1.03 | S. cerevisiae deletion strains, locus YOR061W, strain CKA2, hits give low values 1.01 | S. cerevisiae deletion strains, locus YOR069W, strain VPS5, hits give low values 1.01 | S. cerevisiae deletion strains, locus YOR070C, strain gyp1, hits give low values 1.01 | S. cerevisiae deletion strains, locus YOR080W, strain dia2, hits give low values 1 | S. cerevisiae deletion strains, locus YOR083W, strain WHI5, hits give low values 1 | S. cerevisiae deletion strains, locus YOR106W, strain vam3, hits give low values 1.01 | S. cerevisiae deletion strains, locus YOR136W, strain idh2, hits give low values 0.989 | S. cerevisiae deletion strains, locus YOR144C, strain elg1, hits give low values 0.989 | S. cerevisiae deletion strains, locus YOR184W, strain ser1, hits give low values 1.01 | S. cerevisiae deletion strains, locus YOR231W, strain MKK1, hits give low values 0.998 | S. cerevisiae deletion strains, locus YOR265W, strain rbl2, hits give low values 1.02 | S. cerevisiae deletion strains, locus YOR270C, strain vph1, hits give low values 1.06 | S. cerevisiae deletion strains, locus YOR290C, strain snf2, hits give low values 1.01 | S. cerevisiae deletion strains, locus YOR316C, strain cot1, hits give low values 0.994 | S. cerevisiae deletion strains, locus YPL051W, strain arl3, hits give low values 1.05 | S. cerevisiae deletion strains, locus YPL078C, strain atp4, hits give low values 1.01 | S. cerevisiae deletion strains, locus YPL106C, strain sse1, hits give low values 1.04 | S. cerevisiae deletion strains, locus YPL240C, strain hsp82, hits give low values 1.01 | S. cerevisiae deletion strains, locus YPL241C, strain CIN2, hits give low values 1.01 | S. cerevisiae deletion strains, locus YPL256C, strain CLN2, hits give low values 0.984 | S. cerevisiae deletion strains, locus YPR119W, strain clb2, hits give low values 0.991 | S. cerevisiae deletion strains, locus YPR141C, strain kar3, hits give low values 1.01 | S. cerevisiae deletion strains, locus YPR163C, strain tif3, hits give low values 0.99 | S. cerevisiae deletion strains, locus YPR167C, strain met16, hits give low values 1 | S. cerevisiae deletion strains, strain wtn01, hits give low values 1.01 | S. cerevisiae strains, strain wild type, hits give low values 1.01
